This passage reports Potency and activity change results from PubChem BioAssay (Tox21).

Values without a mark were called inactive. Where a call stands in place of a potency, no number is given. Activity calls are given as the source filed them. Calls follow the shape of the full dose curve.

Sequence of Gonadotropin-releasing hormone receptor (Homo sapiens) (P30968 whole entry, looked up): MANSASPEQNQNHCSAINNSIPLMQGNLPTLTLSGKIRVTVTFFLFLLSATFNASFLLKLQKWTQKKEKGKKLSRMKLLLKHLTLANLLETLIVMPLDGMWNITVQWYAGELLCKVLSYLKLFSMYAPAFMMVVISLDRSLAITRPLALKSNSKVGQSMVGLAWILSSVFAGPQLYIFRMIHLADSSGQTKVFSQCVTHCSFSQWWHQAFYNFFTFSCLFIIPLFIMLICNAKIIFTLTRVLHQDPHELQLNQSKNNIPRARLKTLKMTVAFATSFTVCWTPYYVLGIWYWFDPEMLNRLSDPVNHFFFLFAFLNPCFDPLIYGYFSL

The target of this experiment is Gonadotropin-releasing hormone receptor (Homo sapiens) (UniProt P30968). The experiment in a line: Human gonadotropin-releasing hormone receptor (GnRHR) small molecule agonists, calcium flux assay in GnRHR-HEK293 cells (AID 1920063). Also: nearly all actives have a fitted effect of over 35% in size. Conditions: calcium flux fluorescence, agonist mode; series mostly up to 57.6 µM. The source says:
National Center for Advancing Translational Sciences [NCATS]
Division of Preclinical Innovation [DPI]
U.S. Environmental Protection Agency [EPA]
National Institutes of Environmental Health Sciences [NIEHS]
National Toxicology Program [NTP]
U.S. Food and Drug Administration [FDA]
Gonadotropin-releasing hormone receptor (GnRHR) is a G-protein-coupled receptor (GPCR) and acts (through phospholipase C) to increase intracellular inositol trisphosphate and then release intracellular calcium stores. Cell-based GnRHR-Hek293 calcium influx assay is using HEK293 cells that have been genetically engineered to express the human GnRHR, which activity can be measured by calcium signaling. A compound/drug can activate (agonist) GnRHR that can be monitored by levels of intracellular calcium.
GnRHR-HEK293 cells developed by Codex Corp contain human GnRHR reporter gene, which was stably integrated into HEK 293 cells. The compound activation can be detected by fluorescence intensity via calcium flux assay. This cell line has been used to screen the Tox21 10K compound library to identify GnRHR agonists.
GnRHR-Hek293 cells were dispensed at 1500cells/4uL/well in 1536-well black wall/clear bottom plates using a multidrop dispenser. After the assay plates were incubated at a 37 C/5% CO2 incubator for 18 hours, 4 uL of Calcium Dye Solution was added to each well. The plates were incubated at 37 C for 1 hour. For agonist mode, 23 nL of compounds dissolved in DMSO, positive controls or DMSO only was transferred to the assay plate by a pin tool station. The fluorescence intensity in the plates was measured using FDSS 7000EX kinetic plate reader with a filter set of Ex/Em=480/540 for 3 min at 1 sec intervals. Each test compound was measured at 15 concentrations and in triplicates.
In general terms: Calcium assays in cells follow changes in intracellular calcium, usually with a dye or a luminescent sensor.
Turning to `O=C(O)CCSCCC(=O)O`, the Potency entry is “inactive”. Still for that read-out and setting: then `Nc1cc([N+](=O)[O-])cc(Cl)c1O`, with “inactive”; and `CN(C(=O)C(Cl)Cl)c1ccc(OC(=O)c2ccco2)cc1`, with “inactive”. The same measure, in the same setting: for `COc1cc(-c2nc(NC(=O)c3cc4cc(C)cc(C)c4n3CC(=O)O)sc2CCC2CCCCC2)c(OC)cc1Cl` the value was “inactive”; for `OCC(O)[C@@H](O)[C@H](O)[C@H](O)CO[C@H]1O[C@H](CO)[C@@H](O)[C@H](O)[C@H]1O` (stereo not given in full), “inactive”. Same read-out and setting: for `CNC(=O)c1ccccc1` the value was “inactive”. As to `O=C(c1ccc(F)cc1)C1CCN(CCn2c(=O)[nH]c3ccccc3c2=O)CC1`, the Potency result is “inactive”. As to `COC(=O)C1CC(=O)C(C(=O)OC)CC1=O` (stereo not given), the activity change is 0.483% [at 5.22 µM, hits give high values]. As to `O=c1c(O)c(O)c1=O`, the Potency entry was “inactive”. Still for that read-out and setting: for `CCOC(=N)CC(=O)OCC` the value was “inactive”; for `O[C@@H](CNC[C@H](O)[C@H]1CCc2cc(F)ccc2O1)[C@@H]1CCc2cc(F)ccc2O1`, “inactive”.

With `CCCCCCCCCC(=O)N(C)C`, the Potency result is “inactive”. In the case of `CCC(C)c1cc([N+](=O)[O-])cc([N+](=O)[O-])c1OC(=O)OC(C)C` (stereo not given), the Potency entry is “inactive”. Same read-out and setting: for `Oc1ccc2c(c1)CCC2` the value was “inactive”; for `Oc1ccc(Oc2ccccc2)cc1`, “inactive”. The same measure, in the same setting: for `CCC(=O)O[C@]1(C(=O)CCl)[C@@H](C)C[C@H]2[C@@H]3CCC4=CC(=O)C=C[C@]4(C)[C@@]3(F)[C@@H](O)C[C@@]21C` the value was “inactive”; for `O=C(O)c1snc(Cl)c1Cl`, “inactive”; for `CN1CCN(Cc2cc(-c3ccc4[nH]c(=O)oc4c3)co2)[C@@H](c2ccc(F)cc2)C1`, “inactive”. The same measure, in the same setting: for `C[N+]1(CC2COC(c3ccccc3)(C3CCCCC3)O2)CCCCC1` (stereo not given) the value was “inactive”. On to `CN(C)CCOC1=Cc2ccccc2Sc2ccc(Cl)cc21`, for which the Potency entry is “inactive”. Still for that read-out and setting: then `COCC(=O)Nc1c(I)c(C(=O)NCC(O)CO)c(I)c(C(=O)N(C)CC(O)CO)c1I` (stereo not given), with “inactive”; and `COc1cc(N)c(Cl)cc1C(=O)NC1CCN(CCCOc2ccc(F)cc2)CC1OC` (stereo not given), with “inactive”; and `CCCCCCCCCCn1cc[n+](CCCCCCCCCC)c1C`, with “inactive”. The same measure, in the same setting: for `COC(=O)c1cccc(Cl)c1` the value was “inactive”. Still for that read-out and setting: then `Cc1cc(=O)oc2cc(O[C@@H]3SC[C@@H](O)[C@H](O)[C@H]3O)ccc12`, with “inactive”; and `Nc1ccc(Oc2cccc(Oc3ccc(N)cc3)c2)cc1`, with “inactive”. As to `CCc1cccc(CC)c1NC(=O)CN(CC(=O)O)CC(=O)O`, the Potency entry is “inactive”.

For the molecule `CCCCC(CC)(CO)CO`, the Potency entry is “inactive”. Turning to `O=C(O)c1ccncc1`, the Potency entry was “inactive”. Still for that read-out and setting: then `C=COCCCCO`, with “inactive”. In the case of `CCCCCCC`, the Potency result is “inactive”. Same read-out and setting: for `O=C(CCCN1CCC(O)(c2ccc(Br)cc2)CC1)c1ccc(F)cc1` the value was “inactive”; for `CC(C)(C)c1nnc(NS(=O)(=O)c2ccccc2)s1`, “inactive”. Take `Cc1cc2c(cc1S(N)(=O)=O)S(=O)(=O)CCC2`: the Potency result was “inactive”.

As to `O=C1CC2(CCCC2)CC(=O)N1CCNCC1COc2ccccc2O1` (stereo not given), the Potency entry was “inactive”.

For `CCCCCCCCCCCCCCN(C)C`, the activity change was -0.071% [at 11.8 µM, hits give high values]. With `CN(C)CCn1nnnc1SCC1=C(C(=O)O)N2C(=O)[C@@H](NC(=O)Cc3csc(N)n3)[C@H]2SC1`, the Potency result is “inactive”. Same read-out and setting: for `CC12CCC(CC1=O)C2(C)C` (stereo not given) the value was “inactive”; for `CCCCOC(=O)C(C)O` (stereo not given), “inactive”; for `CN(C)CCc1c[nH]c2ccc(C[C@H]3COC(=O)N3)cc12`, “inactive”.
